Values joined by “and” are separate entries in the source; they are usually repeats but may differ in a detail not shown here. Identical values can stand only once. Records with an inconclusive call do not appear. Where a structure was tested more than once in an assay, its records may differ in their call. A number with no mark means an inactive call. Active and inactive are the calls of the source. Calls come from the whole dose curve; as a rule, active = well fitted curve in the direction sought with a large enough effect; inconclusive = small, poorly fitted or top-dose-only effect, or another doubt; inactive = no such curve, though single readings can be large or run the other way.
assay: qHTS Assay for Identifying Gametocytocidal Compounds (AID 743244);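 for max response: actives lower the fluorescent signal which means gametocytes are killed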; details: P. falciparum 3D7 stage III-V gametocytes, alamarBlue, 72 h; max response: hits give low values
Text: Malaria cases and deaths have dropped 50% in 29 countries since 2000 due to the combined effects of long-lasting insecticidal bednets, indoor residual spraying, and artemisinin-based combination therapies (ACTs). This success has raised hopes for malaria eradication and consequently stimulated interest in developing new reagents that block gametocyte transmission such as novel and safe gametocytocidal drugs. However, previous drug development efforts have focused primarily on the asexual parasites that cause symptoms, but not malaria transmission. Consequently, patients can remain infectious for weeks after the clearance of asexual parasites and clinical symptoms. To be transmitted from person to person via a mosquito, the parasites must switch from asexual to sexual development and produce male and female gametocytes. Malaria gametocytes consist of five stages (I, II, III, IV and V). The late stage gametocytes (III, IV and V) are difficult to be cultured in vitro and the long lifespan of mature gametocytes allows them being transmitted from host to mosquitoes unless they are completely eliminated by gametocytocidal agents. To identify gametocytocidal compounds which are capable of killing late stage P. falciparum gametocytes, a high throughput gametocyte viability assay was employed. This assay uses oxidoreduction indicator, alamarBlue, as a general measure of metabolic activity of gametocytes. Within live cells, the nonfluorescent resazurin is reduced to resorufin, a bright red fluorescence dye. Fluorescence decreases upon treatment of gametocytocidal compounds. P. falciparum gametocyte (3D7 strain) was used in this study.
The 1536-well gametocycidal viability assay was based on the previous method of Tanaka et al. Stage III-V gametocytes were tested against three compound libraries, including 4265 compounds from NCGC pharmaceutical collection, 400 from Malaria Box library, and 550 from an internal collection of kinase inhibitors. Briefly, 2.5 ul/well incomplete medium was dispensed into each well of 1,536-well plates using the Multidrop Combi followed by 23 nl compound transferring using the NX-TR Pintool (WAKO Scientific Solutions, San Diego, CA). Then, 2.5 ul/well of gametocytes was dispensed with a seeding density of 20,000 cells/well using the Multidrop Combi. The assay plates were incubated for 72 h at 37C with 5% CO2. After addition of 5 ul/well of 2X AlamarBlue dye (Life Technologies, cat. no. DAL1100), the plates were incubated for 24 h at 37C with 5% CO2 and then were read in a fluorescence detection mode (Ex = 525 nm, Em = 598 nm) on a ViewLux plate reader (PerkinElmer).
% is set by controls: 0 for no effect and ±100 for the full control effect; potency is the fitted concentration of half-maximal effect.

Row | Structure (SMILES) | max response | Potency
1 | CC(=O)c1ccc2c(c1)N(CCCN(C)C)c1ccccc1S2 | -10.5% | 
2 | CC(=O)Oc1c(C)c(C)c2c(c1C)CC[C@@](C)(CCC[C@H](C)CCC[C@H](C)CCCC(C)C)O2 | -2.38% and 13.2% and -6.36% | 
3 | CN1CCOC(c2ccccc2)c2ccccc2C1 (stereo not given) | -7.73% | 
4 | COc1cc(C(=O)N2CCOCC2)cc(OC)c1OC | -5.92% and 13.8% | 
5 | C[C@]12C[C@H](O)[C@H]3[C@@H](CCC4=CC(=O)CC[C@@]43C)[C@@H]1CC[C@@H]2C(=O)CO | -3.84% and -1.24% | 
6 | CC(C)(C)[C@]1(O)CCN2C[C@H]3c4ccccc4CCc4cccc(c43)[C@@H]2C1 | 13.6% and 4.8% | 
7 | CCN(CC)C(C)CN1c2ccccc2Sc2ccccc21 (stereo not given) | 2.08% and 2.32% | 
8 | C[C@]12CC[C@@H]3c4ccc(O)cc4CC[C@H]3[C@@H]1CCC2=O | -6.45% and 30.5% | 
9 | O=C1c2c(O)cccc2Cc2cccc(O)c21 | 12% | 
10 | O=C1NS(=O)(=O)c2ccccc21 | 5.05% | 
11 | NC(N)=NCCC[C@H](N)C(=O)O | -1.84% and -1.95% | 
12 | O=C1O[C@H]([C@@H](O)CO)C(O)=C1O | -4.25% and 24.7% | 
13 | CCN(CC)CCCC(C)Nc1c2ccc(Cl)cc2nc2ccc(OC)cc12 (stereo not given) |  | 3.16 µM (active) and 1 µM (active)
14 | NS(=O)(=O)c1cc2c(cc1C(F)(F)F)NC(Cc1ccccc1)NS2(=O)=O (stereo not given) | 5.19% | 
15 | Cc1ncc(COP(=O)(O)O)c(C=O)c1O | 5.05% | 
16 | NC(=O)NC(=O)Cc1ccccc1 | 3.39% | 
17 | CC1(C)[C@@H]2CC[C@@]1(C)C(=O)C2 | -6.95% | 
18 | CC1(C)OC(=O)NC1=O | 2.42% | 
19 | Cc1c(Cl)cccc1Nc1ccccc1C(=O)O | -7.91% | 
20 | CC(=O)O[C@@]12CO[C@@H]1C[C@H](O)[C@@]1(C)C(=O)[C@H](O)C3=C(C)[C@@H](OC(=O)[C@H](O)[C@@H](NC(=O)OC(C)(C)C)c4ccccc4)C[C@@](O)([C@@H](OC(=O)c4ccccc4)[C@H]21)C3(C)C | -16.9% | 18.7 µM (active)

Row | Structure (SMILES) | max response | Potency
21 | CC(O)COc1ccccc1 (stereo not given) | 8.99% | 
22 | CC(=O)Oc1ccc(C2(c3ccc(OC(C)=O)cc3)C(=O)Nc3ccccc32)cc1 | -4.55% and 20.8% | 
23 | CCn1cc(C(=O)O)c(=O)c2cnc(N3CCNCC3)nc21 | 12.2% | 
24 | C[C@H]1O[C@H](O[C@H]2[C@H](O)[C@@H](O)[C@@H](O[C@H]3[C@H](O)[C@@H](O)[C@H](O)O[C@@H]3CO)O[C@@H]2CO)[C@H](O)[C@@H](O)[C@@H]1N[C@H]1C=C(CO)[C@@H](O)[C@H](O)[C@H]1O | 2.05% | 
25 | O=C1OC(OC(=O)c2cccnc2Nc2cccc(C(F)(F)F)c2)c2ccccc21 (stereo not given) | 9.12% | 
26 | OCc1cc(C(O)CNCCCCCCOCCCCc2ccccc2)ccc1O (stereo not given) |  | 10 µM (active)
27 | CCOC(CN1CCN(CC(C)C(=O)c2ccccc2)CC1)c1ccccc1 (stereo not given) | 18.2% | 
28 | CCCCCCCCCCCCCCCCCCOCC(O)CO (stereo not given) | 1.98% | 
29 | NCCNCCNCCNCCN | -2.7% | 
30 | Cc1cc(CC(=O)O)n(C)c1C(=O)c1ccc(Cl)cc1 | 5.09% and -10.7% | 
31 | Cc1cc(C(C#N)c2ccc(Cl)cc2)c(Cl)cc1NC(=O)c1cc(I)cc(I)c1O (stereo not given) | 0.496% | 
32 | CN(N=O)C(=O)N[C@@H]1[C@@H](O)[C@H](O)[C@@H](CO)O[C@@H]1O | 5.26% | 
33 | COC(=O)C1=C(C)NC(C)=C(C(=O)OC)C1c1ccccc1[N+](=O)[O-] | 13.4% and 13.1% | 
34 | Cc1cc2c(cc1S(N)(=O)=O)S(=O)(=O)CCC2 | 20.4% | 
35 | CCOC(=O)[C@H](CCc1ccccc1)N[C@@H](C)C(=O)N1C(=O)N(C)C[C@H]1C(=O)O | 6.96% | 
36 | CC(=O)Nc1ccc(/C=N/NC(N)=S)cc1 | -6.31% and 5.4% | 
37 | N[C@@H](CSSC[C@H](N)C(=O)O)C(=O)O | 13.6% | 
38 | Nc1cc(=O)[nH]c(N)n1 | -11.1% and 4.42% | 
39 | CC(C)C(=O)c1c(C(C)C)nn2ccccc12 | -11.3% and 12.6% | 

Reference: PubChem BioAssay (NCATS)
